Measured values as given in the supplement of paper PMC10849652.
Targets with a hit are over-represented here; the source holds about 7,900 in all. About 0.6% of all pairs of compound and target were hits.

What was measured:
Assay in all cases: log2 fold change, soluble protein after heating vs DMSO (PISA); higher = thermal stabilisation; K562 cells, 10 uM, 30 min; active = over 0.2 and 3.5 SD of the protein, either way, in both replicates (recomputed)
[1] = compound: CS(=O)(=O)c1ccc(-c2cnc(N)c(C(=O)Nc3ccccc3)n2)cc1
Procedure, shortened: (§1)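 Soluble protein was defined as the supernatant after 21,000xg for 90 min. It came from K562 cells at 2×10^6 cells/mL given 10 μM compound for 30 min, heated in aliquots for 3 min across 48°C-58°C, pooled, and extracted in PBS with 0.5% NP-40 at 4°C, and was quantified by TMTpro 16plex LC-MS/MS with equalised channel sums. Thermal stability against control samples, from duplicates, is reported as log2 fold change.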

crizotinib = compound: C[C@@H](Oc1cc(-c2cnn(C3CCNCC3)c2)cnc1N)c1c(Cl)ccc(F)c1Cl [crizotinib]
Procedure, shortened: as §1

[2] = compound: C[C@@H]1COCCN1C2=NC(=NC(=C2)C3(CC3)S(=O)(=O)C)C4=C5C=CNC5=CC=C4
Procedure, shortened: as §1

[3] = compound: C[C@H](C1=CC=C(C=C1)C(=O)NC2=C3C=CNC3=NC=C2)N
Procedure, shortened: as §1

duvelisib = compound: C[C@H](Nc1ncnc2nc[nH]c12)c1cc2cccc(Cl)c2c(=O)n1-c1ccccc1 [duvelisib]
Procedure, shortened: as §1

gandotinib = compound: Cc1cc(Nc2cc(CN3CCOCC3)c3nc(C)c(Cc4ccc(Cl)cc4F)n3n2)n[nH]1 [gandotinib]
Procedure, shortened: as §1

tozasertib = compound: Cc1cc(Nc2cc(N3CCN(C)CC3)nc(Sc3ccc(NC(=O)C4CC4)cc3)n2)n[nH]1 [tozasertib]
Procedure, shortened: as §1

[4] = compound: Cc1cc(SCc2sc(-c3ccc(C(F)(F)F)cc3)nc2C)ccc1OCC(=O)O
Procedure, shortened: as §1

doramapimod = compound: Cc1ccc(-n2nc(C(C)(C)C)cc2NC(=O)Nc2ccc(OCCN3CCOCC3)c3ccccc23)cc1 [doramapimod]
Procedure, shortened: as §1

ispinesib = compound: Cc1ccc(C(=O)N(CCCN)[C@@H](c2nc3cc(Cl)ccc3c(=O)n2Cc2ccccc2)C(C)C)cc1 [ispinesib]
Procedure, shortened: as §1

bafetinib = compound: Cc1ccc(NC(=O)c2ccc(CN3CC[C@H](N(C)C)C3)c(C(F)(F)F)c2)cc1Nc1nccc(-c2cncnc2)n1 [bafetinib]
Procedure, shortened: as §1

[5] = compound: Cc1cccc(CC(=O)N2CCc3c2ccc(-c2cn(C)c4ncnc(N)c24)c3F)n1
Procedure, shortened: as §1

nilotinib = compound: Cc1cn(-c2cc(NC(=O)c3ccc(C)c(Nc4nccc(-c5cccnc5)n4)c3)cc(C(F)(F)F)c2)cn1 [nilotinib]
Procedure, shortened: as §1

[6] = compound: Cc1nc(Nc2n[nH]c3c2CN(C(=O)N[C@H](CN(C)C)c2ccccc2)C3(C)C)c2sccc2n1
Procedure, shortened: as §1

dasatinib = compound: Cc1nc(Nc2ncc(C(=O)Nc3c(C)cccc3Cl)s2)cc(N2CCN(CCO)CC2)n1 [dasatinib]
Procedure, shortened: as §1

[7] = compound: Cc1ncc(-c2ccnc(Nc3ccc(S(C)(=O)=O)cc3)n2)n1C(C)C
Procedure, shortened: as §1

[8] = compound: Cn1cc(-c2ccc3c(c2)CCN3C(=O)Cc2cccc(C(F)(F)F)c2)c2c(N)ncnc21
Procedure, shortened: as §1

[9] = compound: Cn1cc(-c2ccc3nnc(C(F)(F)c4ccc5ncccc5c4)n3n2)cn1
Procedure, shortened: as §1

tipifarnib = compound: Cn1cncc1[C@@](N)(c1ccc(Cl)cc1)c1ccc2c(c1)c(-c1cccc(Cl)c1)cc(=O)n2C [tipifarnib]
Procedure, shortened: as §1

mubritinib = compound: FC(F)(F)c1ccc(/C=C/c2nc(COc3ccc(CCCCn4ccnn4)cc3)co2)cc1 [mubritinib]
Procedure, shortened: as §1

Measured: log2 fold change

SIRT2 (UniProt Q8IXJ6)
Sequence of UniProt Q8IXJ6 (Q8IXJ6 whole entry, looked up): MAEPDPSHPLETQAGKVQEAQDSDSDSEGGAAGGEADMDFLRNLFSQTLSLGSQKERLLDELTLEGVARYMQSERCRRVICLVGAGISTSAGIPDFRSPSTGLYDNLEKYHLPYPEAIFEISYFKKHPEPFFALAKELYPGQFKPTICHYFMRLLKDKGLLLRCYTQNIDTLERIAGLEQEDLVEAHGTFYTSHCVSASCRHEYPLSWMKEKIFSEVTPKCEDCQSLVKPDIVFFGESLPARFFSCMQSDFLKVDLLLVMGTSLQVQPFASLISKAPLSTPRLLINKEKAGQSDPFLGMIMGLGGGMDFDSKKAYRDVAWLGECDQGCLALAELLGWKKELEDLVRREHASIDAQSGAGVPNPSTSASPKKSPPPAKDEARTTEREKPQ
inactive: [1] 0.042 | crizotinib -0.015 | [2] -0.002 | [3] 0.072 | duvelisib -0.048 | gandotinib 0.002 | tozasertib -0.099 | [4] -0.032 | doramapimod -0.009 | ispinesib -0.001 | bafetinib -0.041 | [5] -0.003 | nilotinib 0.061 | [6] -0.006 | dasatinib -0.032 | [7] -0.051 | [8] 0.104 | [9] -0.002 | tipifarnib 0.027 | mubritinib 0.067

SCO2 (UniProt O43819)
Sequence of UniProt O43819 (O43819 whole entry, looked up): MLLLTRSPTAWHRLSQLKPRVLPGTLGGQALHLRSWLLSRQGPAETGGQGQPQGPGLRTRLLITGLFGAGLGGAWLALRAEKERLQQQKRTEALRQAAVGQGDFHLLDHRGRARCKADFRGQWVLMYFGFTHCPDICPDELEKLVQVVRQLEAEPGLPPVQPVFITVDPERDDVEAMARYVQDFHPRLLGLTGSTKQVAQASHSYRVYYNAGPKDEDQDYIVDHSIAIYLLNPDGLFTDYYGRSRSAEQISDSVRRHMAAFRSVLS
inactive: [1] 0.062 | crizotinib -0.106 | [2] 0.05 | [3] -0.016 | duvelisib 0.14 | gandotinib 0.026 | tozasertib 0 | [4] 0.061 | doramapimod -0.031 | ispinesib -0.134 | bafetinib -0.058 | [5] -0.014 | dasatinib -0.042 | [8] 0.107 | [9] 0.039 | tipifarnib 0.014 | mubritinib -0.035

RBM48 isoform 2 (UniProt Q5RL73)
inactive: [1] 0.081 | crizotinib 0.25 | [2] -0.069 | [3] -0.06 | gandotinib 0.152 | tozasertib -0.245 | doramapimod 0.041 | ispinesib 0.072 | bafetinib 0.118 | [5] -0.012 | nilotinib 0.13 | [6] -0.006 | [7] -0.034 | [8] 0.047 | [9] -0.457 | tipifarnib 0.127

RNF14 (UniProt Q9UBS8)
Sequence of UniProt Q9UBS8 (Q9UBS8 whole entry, looked up): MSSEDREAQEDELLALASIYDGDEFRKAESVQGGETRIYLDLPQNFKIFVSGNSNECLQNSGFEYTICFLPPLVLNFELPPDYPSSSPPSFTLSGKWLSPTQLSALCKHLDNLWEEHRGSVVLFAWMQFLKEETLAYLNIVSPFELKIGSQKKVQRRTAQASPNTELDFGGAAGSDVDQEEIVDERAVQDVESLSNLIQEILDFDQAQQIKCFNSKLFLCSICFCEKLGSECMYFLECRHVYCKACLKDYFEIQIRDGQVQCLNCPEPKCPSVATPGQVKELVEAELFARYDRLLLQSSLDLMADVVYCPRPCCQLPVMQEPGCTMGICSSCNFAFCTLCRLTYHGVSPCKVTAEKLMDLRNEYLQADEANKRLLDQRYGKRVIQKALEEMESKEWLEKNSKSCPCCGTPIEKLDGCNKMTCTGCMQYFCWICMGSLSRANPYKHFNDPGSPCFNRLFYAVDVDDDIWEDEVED
inactive: [1] 0.034 | crizotinib 0.014 | [2] 0.081 | [3] -0.053 | duvelisib 0.031 | gandotinib 0.001 | tozasertib 0.058 | [4] 0.041 | doramapimod -0.025 | ispinesib -0.032 | bafetinib -0.033 | [5] 0.05 | nilotinib -0.002 | [6] -0.07 | dasatinib -0.136 | [7] -0.048 | [8] -0.017 | [9] 0.033 | tipifarnib -0.05 | mubritinib 0.017

RNF167 (UniProt Q9H6Y7)
inactive: [1] 0.087 | crizotinib -0.133 | [2] -0.097 | [3] 0.082 | duvelisib -0.026 | gandotinib -0.045 | tozasertib 0.027 | [4] 0.018 | doramapimod -0.056 | bafetinib -0.049 | [5] -0.012 | nilotinib 0.049 | [6] -0.014 | dasatinib 0.039 | [7] 0.025 | [8] -0.068 | [9] 0.032 | tipifarnib 0.008 | mubritinib 0.001
active: ispinesib -0.668

RABGAP1L isoform 5 (UniProt Q5R372)
inactive: [1] 0.071 | crizotinib 0.003 | [2] 0.022 | [3] 0.046 | duvelisib 0.008 | tozasertib -0.121 | [4] -0.015 | doramapimod -0.073 | bafetinib -0.031 | nilotinib 0.112 | [6] -0.003 | dasatinib -0.054 | [7] -0.047 | [8] -0.002 | tipifarnib 0.073 | mubritinib 0.036

ROCK1 (UniProt Q13464)
inactive: [1] 0.016 | crizotinib -0.017 | [2] 0.042 | duvelisib -0.019 | gandotinib -0.025 | tozasertib 0.015 | [4] 0.027 | doramapimod -0.025 | ispinesib -0.069 | bafetinib -0.017 | [5] -0.006 | nilotinib -0.03 | [6] 0.007 | dasatinib -0.028 | [7] 0.034 | [8] -0.006 | [9] 0.01 | tipifarnib -0.037 | mubritinib 0.062

RHOA (UniProt P61586)
inactive: [1] 0.028 | crizotinib 0.098 | [2] -0.317 | [3] -0.101 | duvelisib -0.066 | gandotinib 0.022 | tozasertib -0.024 | [4] -0.035 | doramapimod -0.082 | ispinesib 0.219 | bafetinib -0.149 | [5] -0.051 | nilotinib 0.154 | [6] 0.001 | dasatinib 0.001 | [7] 0.014 | [8] 0.04 | [9] 0.012 | tipifarnib 0 | mubritinib 0.029

RAB3IL1 (UniProt E9PK89)
inactive: [1] 0.036 | crizotinib -0.003 | [2] 0.163 | [3] -0.211 | gandotinib 0.154 | tozasertib -0.099 | doramapimod -0.07 | ispinesib 0.07 | bafetinib -0.053 | [5] 0.01 | nilotinib -0.007 | [6] -0.189 | [7] -0.101 | [8] 0.258 | [9] 0.056 | tipifarnib -0.035

RSPRY1 (UniProt Q96DX4)
Sequence of UniProt Q96DX4 (Q96DX4 whole entry, looked up): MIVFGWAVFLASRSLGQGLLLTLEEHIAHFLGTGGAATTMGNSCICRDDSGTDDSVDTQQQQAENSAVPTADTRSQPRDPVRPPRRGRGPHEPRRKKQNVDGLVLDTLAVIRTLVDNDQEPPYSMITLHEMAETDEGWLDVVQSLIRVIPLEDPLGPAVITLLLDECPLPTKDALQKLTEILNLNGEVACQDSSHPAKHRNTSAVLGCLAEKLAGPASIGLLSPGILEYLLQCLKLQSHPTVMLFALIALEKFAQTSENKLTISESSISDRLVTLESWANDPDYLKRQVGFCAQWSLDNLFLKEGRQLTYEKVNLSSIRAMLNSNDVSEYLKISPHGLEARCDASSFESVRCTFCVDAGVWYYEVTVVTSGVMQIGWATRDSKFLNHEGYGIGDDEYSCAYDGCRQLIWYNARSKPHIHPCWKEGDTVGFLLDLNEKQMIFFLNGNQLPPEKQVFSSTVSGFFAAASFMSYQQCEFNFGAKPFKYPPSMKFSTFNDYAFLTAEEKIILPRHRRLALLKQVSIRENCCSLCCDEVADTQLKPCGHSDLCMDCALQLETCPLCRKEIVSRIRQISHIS
inactive: [1] -0.037 | crizotinib 0.11 | [2] 0.02 | [3] -0.006 | duvelisib 0.142 | gandotinib 0.067 | tozasertib -0.053 | [4] 0.012 | doramapimod 0.083 | ispinesib 0.033 | bafetinib 0.052 | [5] -0.05 | nilotinib 0.012 | [6] -0.037 | dasatinib -0.036 | [7] 0.01 | [8] 0.007 | [9] -0.049 | tipifarnib 0.093 | mubritinib -0.039

RBBP6 (UniProt Q7Z6E9)
Sequence of UniProt Q7Z6E9 (Q7Z6E9 whole entry, looked up): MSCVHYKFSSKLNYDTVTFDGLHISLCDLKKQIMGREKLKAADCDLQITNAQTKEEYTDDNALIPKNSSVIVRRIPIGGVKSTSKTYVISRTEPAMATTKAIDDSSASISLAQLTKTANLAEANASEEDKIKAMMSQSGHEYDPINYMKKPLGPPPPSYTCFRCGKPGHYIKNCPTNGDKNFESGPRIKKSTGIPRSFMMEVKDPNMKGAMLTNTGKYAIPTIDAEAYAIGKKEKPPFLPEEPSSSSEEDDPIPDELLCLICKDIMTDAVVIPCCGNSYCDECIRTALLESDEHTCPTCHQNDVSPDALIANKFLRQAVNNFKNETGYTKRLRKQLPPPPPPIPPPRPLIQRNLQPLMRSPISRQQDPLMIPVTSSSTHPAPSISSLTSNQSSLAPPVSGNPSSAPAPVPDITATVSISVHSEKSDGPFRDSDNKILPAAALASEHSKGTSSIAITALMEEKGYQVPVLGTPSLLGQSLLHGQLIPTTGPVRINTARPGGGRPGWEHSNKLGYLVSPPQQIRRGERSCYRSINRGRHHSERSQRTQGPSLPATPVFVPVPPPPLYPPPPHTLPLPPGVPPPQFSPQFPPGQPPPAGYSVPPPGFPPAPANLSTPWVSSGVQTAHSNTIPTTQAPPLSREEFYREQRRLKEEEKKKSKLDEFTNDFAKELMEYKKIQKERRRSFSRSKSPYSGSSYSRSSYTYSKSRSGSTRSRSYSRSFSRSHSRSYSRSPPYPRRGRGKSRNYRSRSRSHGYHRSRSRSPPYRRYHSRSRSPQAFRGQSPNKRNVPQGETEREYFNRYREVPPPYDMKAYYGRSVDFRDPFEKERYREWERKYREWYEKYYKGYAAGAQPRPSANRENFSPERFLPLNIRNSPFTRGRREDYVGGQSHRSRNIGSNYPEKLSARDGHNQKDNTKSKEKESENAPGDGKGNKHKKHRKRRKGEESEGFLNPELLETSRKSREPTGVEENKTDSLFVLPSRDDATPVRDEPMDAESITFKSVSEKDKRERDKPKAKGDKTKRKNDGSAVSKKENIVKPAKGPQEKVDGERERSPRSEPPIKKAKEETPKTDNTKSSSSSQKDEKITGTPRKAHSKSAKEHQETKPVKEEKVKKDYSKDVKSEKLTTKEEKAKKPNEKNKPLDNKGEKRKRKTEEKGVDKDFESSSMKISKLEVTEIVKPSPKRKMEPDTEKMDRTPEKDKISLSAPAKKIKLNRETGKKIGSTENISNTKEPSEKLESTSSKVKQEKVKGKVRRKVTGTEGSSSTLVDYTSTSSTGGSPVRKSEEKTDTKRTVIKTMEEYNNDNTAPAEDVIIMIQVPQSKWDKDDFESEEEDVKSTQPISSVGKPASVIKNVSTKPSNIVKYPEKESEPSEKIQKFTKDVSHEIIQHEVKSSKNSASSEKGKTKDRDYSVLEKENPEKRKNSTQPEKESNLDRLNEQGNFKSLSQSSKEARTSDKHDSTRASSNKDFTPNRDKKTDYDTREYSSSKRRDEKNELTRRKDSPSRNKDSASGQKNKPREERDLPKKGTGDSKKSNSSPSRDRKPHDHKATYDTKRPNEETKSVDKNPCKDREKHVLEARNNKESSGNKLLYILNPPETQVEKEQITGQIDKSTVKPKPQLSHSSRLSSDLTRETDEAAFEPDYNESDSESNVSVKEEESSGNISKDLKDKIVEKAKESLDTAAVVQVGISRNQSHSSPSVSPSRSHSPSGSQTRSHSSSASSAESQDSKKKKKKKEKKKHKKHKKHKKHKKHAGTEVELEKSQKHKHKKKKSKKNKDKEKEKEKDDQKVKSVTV
inactive: [1] -0.117 | crizotinib -0.158 | [2] -0.036 | [3] 0.072 | gandotinib -0.066 | tozasertib 0.03 | doramapimod 0.012 | ispinesib 0.168 | bafetinib -0.018 | [5] -0.004 | nilotinib 0 | [6] -0.031 | [7] -0.003 | [8] 0.003 | [9] -0.01 | tipifarnib -0.058 | mubritinib -0.171

RSF1 (UniProt Q96T23)
inactive: [1] 0.056 | crizotinib -0.054 | [2] -0.002 | [3] -0.058 | duvelisib 0.108 | gandotinib -0.104 | tozasertib 0.228 | [4] 0.194 | doramapimod 0.043 | ispinesib 0.087 | bafetinib 0.117 | [5] -0.027 | nilotinib 0.087 | [6] -0.102 | dasatinib -0.082 | [7] -0.096 | [8] 0.046 | [9] 0.079 | tipifarnib -0.222 | mubritinib 0.237

SH2D1B (UniProt O14796)
Sequence of UniProt O14796 (O14796 whole entry, looked up): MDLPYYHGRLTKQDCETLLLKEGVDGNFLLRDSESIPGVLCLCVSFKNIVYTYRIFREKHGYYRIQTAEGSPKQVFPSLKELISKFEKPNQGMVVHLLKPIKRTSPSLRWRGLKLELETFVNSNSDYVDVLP
active: crizotinib -0.765 | dasatinib -1.18
inactive: [1] -0.031 | [2] 0.075 | [3] -0.201 | duvelisib 0.102 | gandotinib -0.692 | tozasertib -0.479 | [4] -0.08 | doramapimod -0.072 | ispinesib 0.06 | [5] 0.018 | nilotinib -0.421 | [6] -0.319 | [7] 0.005 | [8] -0.358 | [9] -0.069 | tipifarnib 0.045 | mubritinib -0.187

SLC12A5 (UniProt Q9H2X9)
Sequence of UniProt Q9H2X9 (Q9H2X9 whole entry, looked up): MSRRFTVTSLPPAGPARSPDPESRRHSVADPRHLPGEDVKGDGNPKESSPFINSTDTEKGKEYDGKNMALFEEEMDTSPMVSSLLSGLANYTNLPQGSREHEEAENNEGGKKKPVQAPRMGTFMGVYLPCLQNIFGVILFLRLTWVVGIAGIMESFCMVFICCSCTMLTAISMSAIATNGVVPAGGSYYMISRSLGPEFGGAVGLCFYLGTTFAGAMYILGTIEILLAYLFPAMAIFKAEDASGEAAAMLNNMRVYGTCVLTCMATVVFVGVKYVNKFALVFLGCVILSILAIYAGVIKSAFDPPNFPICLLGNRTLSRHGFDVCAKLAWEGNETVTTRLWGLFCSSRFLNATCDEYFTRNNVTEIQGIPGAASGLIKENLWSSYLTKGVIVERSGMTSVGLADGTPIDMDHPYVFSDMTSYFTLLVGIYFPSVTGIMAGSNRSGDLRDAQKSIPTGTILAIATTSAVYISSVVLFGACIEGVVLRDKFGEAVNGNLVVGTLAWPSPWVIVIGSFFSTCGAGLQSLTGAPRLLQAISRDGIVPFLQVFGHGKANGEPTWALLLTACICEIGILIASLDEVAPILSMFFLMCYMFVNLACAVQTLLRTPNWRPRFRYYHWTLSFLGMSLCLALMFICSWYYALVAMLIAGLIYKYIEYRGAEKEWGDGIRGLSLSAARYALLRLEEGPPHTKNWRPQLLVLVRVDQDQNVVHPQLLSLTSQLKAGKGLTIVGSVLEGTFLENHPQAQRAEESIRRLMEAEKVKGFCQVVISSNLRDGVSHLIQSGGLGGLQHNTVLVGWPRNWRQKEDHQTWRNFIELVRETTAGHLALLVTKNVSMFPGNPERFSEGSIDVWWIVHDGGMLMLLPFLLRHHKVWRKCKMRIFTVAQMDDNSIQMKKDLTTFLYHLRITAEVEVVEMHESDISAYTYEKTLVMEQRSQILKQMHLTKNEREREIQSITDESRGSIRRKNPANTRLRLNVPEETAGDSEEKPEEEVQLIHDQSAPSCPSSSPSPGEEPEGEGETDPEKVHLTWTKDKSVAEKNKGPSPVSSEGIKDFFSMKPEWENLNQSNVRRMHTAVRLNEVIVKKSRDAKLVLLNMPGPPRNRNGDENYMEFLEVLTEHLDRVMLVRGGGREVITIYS
inactive: [1] 0.089 | crizotinib 0.001 | [2] 0.028 | [3] 0.027 | duvelisib -0.07 | tozasertib -0.039 | [4] 0.083 | doramapimod 0.234 | bafetinib 0.009 | dasatinib -0.034 | [8] 0.002 | tipifarnib 0.117 | mubritinib -0.001

SCAMP2 (UniProt H3BUB6)
inactive: [1] 0.085 | crizotinib 0.128 | [2] -0.011 | [3] 0.317 | duvelisib 0.166 | tozasertib -0.159 | [4] -0.305 | doramapimod -0.088 | ispinesib -0.258 | bafetinib -0.226 | nilotinib -0.056 | [6] 0.03 | dasatinib 0 | [7] -0.069 | [8] 0.062 | [9] 0.095 | tipifarnib 0.188 | mubritinib 0.023

RRP36 (UniProt Q96EU6)
Sequence of UniProt Q96EU6 (Q96EU6 whole entry, looked up): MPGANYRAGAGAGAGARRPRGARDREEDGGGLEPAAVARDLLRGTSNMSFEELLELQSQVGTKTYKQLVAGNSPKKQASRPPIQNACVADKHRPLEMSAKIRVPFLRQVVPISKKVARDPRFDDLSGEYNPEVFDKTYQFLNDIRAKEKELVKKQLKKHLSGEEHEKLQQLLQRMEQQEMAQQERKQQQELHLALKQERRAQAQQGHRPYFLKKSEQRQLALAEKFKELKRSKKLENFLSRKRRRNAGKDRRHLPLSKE
inactive: [1] -0.115 | [2] -0.645 | [3] 0.271 | duvelisib -0.16 | gandotinib 0.182 | tozasertib 0.031 | [4] 0.022 | ispinesib 0.043 | bafetinib 0.428 | [5] 0.054 | nilotinib -0.007 | [6] 0.203 | dasatinib 0.164 | [7] -0.011 | [8] -0.319 | [9] -0.016 | tipifarnib 0.208 | mubritinib -0.132

SCYL3 isoform 2 (UniProt Q8IZE3)
inactive: crizotinib -0.118 | [2] -0.106 | [3] -0.044 | duvelisib 0.129 | gandotinib -0.069 | tozasertib -0.113 | [4] -0.024 | doramapimod -0.01 | ispinesib -0.041 | bafetinib -0.056 | [5] -0.017 | nilotinib -0.215 | [6] -0.167 | dasatinib -0.124 | [7] 0.111 | [8] -0.062 | [9] -0.05 | tipifarnib 0.044 | mubritinib 0.032
